Screening results (PubChem)
AmpC inh det – AmpC beta-lactamase inhibition, detergent assay. Potency, µM (highest dose often 28.7 µM), without a hit: at the highest dose activity change, negative = inhibition. AID 584. actives 0.09% (n = 71,000). purified AmpC, nitrocefin hydrolysis with detergent; active means well fitted curve in the direction sought with a large enough effect; inconclusive means small, poorly fitted or top-dose-only effect; further: on the % scale 0 is the no-effect control and ±100 the full control effect
Target sequence (P00811 whole entry, looked up): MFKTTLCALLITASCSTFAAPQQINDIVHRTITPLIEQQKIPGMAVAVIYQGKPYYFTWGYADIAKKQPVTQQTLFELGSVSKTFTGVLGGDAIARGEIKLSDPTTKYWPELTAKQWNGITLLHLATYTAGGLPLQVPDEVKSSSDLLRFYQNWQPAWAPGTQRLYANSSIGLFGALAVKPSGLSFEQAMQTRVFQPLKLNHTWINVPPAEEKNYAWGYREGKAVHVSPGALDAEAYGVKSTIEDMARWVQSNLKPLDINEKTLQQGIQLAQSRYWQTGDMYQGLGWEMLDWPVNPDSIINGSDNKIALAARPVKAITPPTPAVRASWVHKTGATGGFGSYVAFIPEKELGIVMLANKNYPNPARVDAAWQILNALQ
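E. coli AmpC (5.3 nM) in 20 mM phosphate pH 7.0 with 0.01% Triton X-100, preincubated 15 min RT with compound; nitrocefin (2 uL of 800 uM stock) hydrolysis followed by 480 nm absorbance every 20 s over 4 min.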
SmPrx2 inh – inhibitors of Schistosoma mansoni peroxiredoxin 2. S. mansoni Prx2 activity coupled to TGR/GSH (TGR is thioredoxin glutathione reductase), NADPH fluorescence loss, qHTS. Potency, µM. actives 0.07% (n = 65,000)
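qHTS, coupled TGR/Prx2 format; 15 min compound preincubation at RT; reaction started with H2O2 (2.5 mM aliquot); kinetic NADPH fluorescence decrease, ex 365/em 450 nm.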
AmpC inh no det – AmpC beta-lactamase inhibition, detergent-free assay; P00811; actives 1.8% (n = 71,000); AmpC nitrocefin hydrolysis, absorbance 480 nm, no detergent; Potency, µM (series often up to 28.7 µM), for inactives: at the top dose activity change, negative = inhibition; further: % of control where 0% means no effect
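Enzyme, pH 7.0 phosphate. Compound titrations were pre-incubated with AmpC for 15 min at room temperature before nitrocefin (stock 800 uM) addition; product formation was recorded at 480 nm every 20 s for 4 min.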
Anthrax LT inh – blocks cellular internalization of anthrax lethal toxin; Potency, µM (doses to about 40 µM), without a hit: top-dose activity change, negative = inhibition, most hits filed as inhibitors; AID 912; Cells, anthrax lethal toxin internalization, FRET ratio (460/530); actives 0.67% (n = 70,000); further: on the % scale 0 is the no-effect control and ±100 the full control effect; nearly all actives have a fitted effect of over 50% in size
Numbers without * were called inactive; ? = inconclusive; nt = no result given; [ ] = another dose, or the depositor's remark. Rows were chosen to be rich in hits. Some 2.4% of all compounds tested hit in one or more screens of this group. Unless noted, the call rests on the fitted dose curve. Potency means the concentration at half of the fitted maximal effect.

SMILES	AmpC inh det	SmPrx2 inh	AmpC inh no det	Anthrax LT inh
C[C@H]1[C@H](C)CC[C@@]2(C(=O)O)CC[C@]3(C)C(=CC[C@@H]4[C@@]5(C)CC[C@H](O)C(C)(C)[C@@H]5CC[C@@]43C)[C@@H]12	-1%	>57	1%	7.9µM*
O=C(CN(C1CC1)S(=O)(=O)c1ccc(S(=O)(=O)NC2CCCCC2)cc1)Nc1ccccc1	-3%	>57	-22%	10µM*
N#Cc1ccccc1-c1cncnc1NCc1cccnc1	6%	>57	3%	4%
CC(C)(C)[C@@]1(O)C[C@@H]2OC(=O)C[C@@]23C(=O)O[C@H]2OC(=O)[C@@H](O)[C@]231	0%	>57	13%	-23%
N[C@H](Cc1ccc(O)c(I)c1)C(=O)O	-2%	>57	8%	2%
O=C(CCCC1=NS(=O)(=O)c2ccccc2N1)N1CCN(c2ccc(Cl)cc2)CC1	25%	>57	4µM*[single pt active]	?
CCOc1ccc(-n2c(Cc3cc(=O)[nH]c(=O)[nH]3)nnc2SCC)cc1	15%	>57	3%	-9%
O=C(Nc1nc(-c2ccc(S(=O)(=O)N3CCCC3)cc2)cs1)c1ccco1	-2%	>57	-8%	nt
C=CCn1c2ccccc2c2nnc(SCCCn3c(=O)[nH]c4ccccc43)nc21	-3%	nt	21%	6.3µM*
COC(=O)c1ccc2c(c1)N(C)CCS2	12%	nt	4µM*[single pt active]	10%
CC1CCN(S(=O)(=O)N2CCC(C(=O)N3CCC(N(C)CC4CCCO4)CC3)CC2)CC1 (stereo unspecified)	16%	>57	4µM*[single pt active]	4%
CCCC(=O)N1CCN(c2ccc(NC(=O)c3cc4ccccc4o3)cc2Cl)CC1	-2%	>57	50%	6.3µM*
O=C(CCCn1c(=O)c2sccc2n(Cc2cc(=O)n3ccccc3n2)c1=O)NCc1ccco1	18%	>57	4µM*[single pt active]	-5%
Cc1nc(N2CCOCC2)c2nc(-c3ccccc3)n(CCCN3CCCCC3C)c2n1 (stereo unspecified)	14%	nt	39%	9%
NC(=O)c1c(NC(=O)CSc2nnc(-c3ccccc3)n2CC2CCCO2)sc2c1CCC2 (stereo unspecified)	4%	>57	77%	-16%
CC(C)[C@@H](OCc1ccccc1)[C@H](C)CO/N=C1/[C@H]2OC2[C@@H](O)[C@H]2[C@H]1CCn1c(=O)n(-c3ccccc3)c(=O)n12 (stereo partly specified)	nt	nt	nt	-11%[8 µM]
CC(C)C[C@@H](CC(=O)N[C@@H](CCCN)CC(=O)N[C@@H]1CCNC[C@H]1C(=O)N[C@H](CC(=O)N[C@@H](CCC(=O)O)CC(=O)O)Cc1ccccc1)NC(=O)[C@@H]1CCCC[C@H]1N	-2%	>57	135%	-11%
COC(=O)CN(c1ccc(C(C)C)cc1)S(=O)(=O)c1c(C)[nH]c(=O)[nH]c1=O	14%	>57	4µM*[single pt active]	-12%
O=C(O)[C@@H](c1ccccc1)[C@@H](C(=O)O)c1ccccc1	-1%[5.75 µM]	>57	-2%[5.75 µM]	3%[8 µM]
CCN1C[C@@]2(COC(=O)c3ccccc3N3C(=O)C[C@H](C)C3=O)CC[C@H](OC)[C@@]34[C@@H]5CC6[C@@H](OC)C[C@@](O)([C@H]5[C@H]6OC)C(O)([C@@H]13)[C@@H](OC)[C@H]24	0%	>57	48%	?
CCOC(=O)N/N=C1/C[C@@H](O)[C@@H](O)[C@@H]2[C@H]3C(=O)N(c4ccc(F)cc4F)C(=O)[C@@H]3CC[C@H]12	nt	nt	nt	-6%[1.6 µM]
N#Cc1c(-c2ccccc2)no[n+]1[O-]	0%	8.7*	3%	-5%
CC(=O)OCC1OC(c2cc(C)cc(C)c2)C=CC1OC(C)=O (stereo unspecified)	nt	nt	nt	-5%[8 µM]
O=C(NCCCN1CCCC1)c1ccc(CS(=O)(=O)c2ccc(Br)cc2)o1	13%	>57	4µM*[single pt active]	-13%
CNc1ncnc2ccc(-c3ccccc3C#N)cc12	12%	>57	13%	?
SMILES	AmpC inh det	SmPrx2 inh	AmpC inh no det	Anthrax LT inh
CCN[C@@H]1C[C@H](N)[C@H](O[C@H]2OC(CN)=CC[C@H]2N)[C@@H](O)[C@H]1O[C@H]1OC[C@@](C)(O)[C@@H](NC)[C@@H]1O	-2%[12.8 µM]	>57	-4%[12.8 µM]	-3%[3.58 µM]
Cn1cccc1C(=O)N1CCC2(CC1)CCN(C(c1ccccc1)c1ccccc1)CC2	-6%	>57	66%	0%
O=C(Nc1nc(-c2ccc3c(c2)OCO3)cs1)C1COc2ccccc2O1 (stereo unspecified)	12%	>57	10µM*	?
O=S(=O)(c1ccccc1)N1CCC2(CCCN(c3ccncc3)C2)CC1	-4%	>57	21%	1µM*
Cc1ccc(Cn2ccc(NC(=O)c3cc(-c4ccccc4)on3)n2)cc1	-1%	>57	?	-13%
CN(C)c1ccc(C(=O)OCC(=O)c2cccs2)cc1	10%	>57	-2%	-14%
C[C@H](O)C(=O)Nc1c(I)c(C(=O)NC(CO)CO)c(I)c(C(=O)NC(CO)CO)c1I	-2%[12.8 µM]	>57	4%[12.8 µM]	-3%[3.58 µM]
O=C1CCC[C@H]1C(=O)Nc1ccc2ccccc2c1	-1%[5.75 µM]	>57	-2%[5.75 µM]	-7%[8 µM]
CCNc1ncc2nc(-c3cc(F)cc(F)c3)c(=O)n(CCC#N)c2n1	4%	>57	6%	?
CCc1ccc(N2CC34C=CC(O3)C(C(=O)OC)C4C2=O)cc1 (stereo unspecified)	6%	>57	4µM*[single pt active]	-14%
Cc1ccc(-c2nc(CS(=O)CC(=O)NCCN3CCCC3)c(C)o2)cc1 (stereo unspecified)	15%	>57	4µM*[single pt active]	10%
O=c1oc2c(O)c(O)cc3c(=O)oc4c(O)c(O)cc1c4c23	?	>57	7.9µM*	?
CCc1c(C)nc2cc(-c3ccc(OC)c(OC)c3)nn2c1N1CCCC1	-4%	>57	133%	-20%
O=c1[nH]c(CN2CCc3ccccc32)nc2scc(-c3cccs3)c12	-4%	>57	0.79µM*	?
COc1cc(N[C@@H](C)CCCN)c2ncccc2c1	-3%[12.8 µM]	>57	40%[12.8 µM]	1%[3.58 µM]
COc1ccc(OC)c(NC(=O)c2cc3n(n2)C(C(F)(F)F)CC(c2ccc4c(c2)OCO4)N3)c1 (stereo unspecified)	4%	>57	34%	-29%
COc1cc(SC)ccc1C(=O)Nc1ccc2c(c1)OCCO2	5%	>57	29%	10µM*
COC(=O)NC(c1ccccc1)C(C(=O)OC)C(=O)OC (stereo unspecified)	nt	nt	nt	-1%[8 µM]
C[C@H]1COC(=O)[C@H]2CCCN2C(=O)[C@@H](C)COC(=O)[C@H](Cc2ccccc2)NC1=O	nt	nt	nt	8%[8 µM]
NS(=O)(=O)O	6%	nt	-9%	?
CCC(C)[C@@H](NC(=O)OC(C)(C)C)c1nnc(S(=O)(=O)Cc2cccc(C)c2)o1 (stereo partly specified)	4µM*	>57	7.9µM*	?
O=c1cc(N2CCc3ccccc3C2)[nH]c(=O)n1-c1ccc(Br)cc1	-4%	>57	16µM*[single pt active]	8%
COCCNc1nc(C)nc2c1nc(-c1ccccc1)n2CCCN1CCCCC1C (stereo unspecified)	14%	nt	-2%	15%
CCOC(=O)C1CCCN(c2c(Nc3cccc(C)c3)c(=O)c2=O)C1 (stereo unspecified)	12%	nt	4µM*[single pt active]	1%
C=CCSc1nnc(Cc2cc(=O)[nH]c(=O)[nH]2)n1-c1cc(C)ccc1C	14%	>57	4%	-26%
c1c[nH]c(CN2CCOCC2)n1	-3%[5.75 µM]	>57	3%[5.75 µM]	5%[8 µM]
CCOC(=O)C1CCCN(c2c(NCc3ccco3)c(=O)c2=O)C1 (stereo unspecified)	14%	>57	4µM*[single pt active]	3%
CC(Sc1nc(-c2ccccc2)cc(C(F)(F)F)n1)C(=O)N1CCCC1 (stereo unspecified)	14%	>57	4µM*[single pt active]	-2%
Cc1ccc2nc(NC(=O)CN(C)S(=O)(=O)c3ccc(Br)s3)sc2c1	3%	>57	-22%	5µM*
